Assay results as given in PubChem BioAssay AID1117319 (Southern Research Institute, 2015).
Where “and” joins values, the source holds several entries; their conditions need not be identical. Identical values can stand only once. The whole screen tested about 260,000 compounds, of which about 1,500 (0.58%) were called active. Not shown: some 5% with an inconclusive outcome.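 The calls were made as follows: active = inhibition above a set limit at one or more doses, reproduced on every date tested; inconclusive = results disagree between test dates, or hit never tested in dose response; inactive = the rest.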 A selection follows. Results with a measured potency or affinity are listed apart.

Molecular target: Virion infectivity factor (Human immunodeficiency virus type 1 group M subtype B (isolate BH10)) + Virion infectivity factor (Human immunodeficiency virus type 1 group M subtype B (isolate BRU/LAI)) + Virion infectivity factor (Human immunodeficiency virus type 1 group M subtype B (isolate PCV12)) + Virion infectivity factor (Human immunodeficiency virus type 1 group M subtype B (isolate HXB2)) + DNA dC->dU-editing enzyme APOBEC-3G (Homo sapiens) (UniProt P69720+P69721+P69722+P69723+Q9HC16)
Assay: HIV-1 Vif–A3G interaction blockers – biochemical, TR-FRET, GST-Vif 1-94, biotin-A3G peptide, dose response retest, primary screen (AID 1117319);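 also: Vif residues 1-94 fused to GST binding biotinylated APOBEC3G peptide 110-148; 0% = full assay without inhibitor and 100% = GST in place of GST-Vif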
Conditions: TR-FRET GST-Vif / biotin-A3G peptide binding; stronger effect = higher value

Row | SMILES | inhibition
1 | COc1ccccc1/C=C/C=N/NC(=O)c1ccco1 | -2.59% (inactive)
2 | COC(=O)c1cc(CSc2nc3ccccc3[nH]2)oc1C | -2.28% (inactive)
3 | CCCN(CCC)C(=O)c1ccc2c(c1)OCO2 | 14.8% (inactive)
4 | CCN(C(=O)CCS(=O)(=O)c1ccc(Br)cc1)c1ccc2c(c1)OCO2 | 27.3% (inactive)
5 | COc1ccc(S(=O)(=O)NCC(=O)NCc2cc(=O)n(C)c(=O)n2C)cc1 | -1.92% (inactive)
6 | O=c1[nH]c2ccccc2n2c(-c3ccncc3)nnc12 | 4.55% (inactive)
7 | O=c1[nH]c2ccccc2n2c(C(F)(F)F)nnc12 | -5.29% (inactive)
8 | Cc1sc(N(C(=O)CCc2ccccc2)c2ccc(C(=O)O)cc2)nc1-c1ccccc1 | -5.7% (inactive)
9 | COc1ccc(C(=O)NCCS(=O)(=O)NC2CCCC2)cc1 | -8.13% (inactive)
10 | CCOC(=O)c1c(C)[nH]c(C(=O)Cn2c(=O)oc3ccccc32)c1C | -6.81% (inactive)
11 | CC(=O)Cn1c(=O)oc2ccccc21 | 0.93% (inactive)
12 | Cc1ccccc1CS(=O)(=O)Cc1ccc(C(=O)NCCCN2CC(C)CC(C)C2)o1 (centres undefined) | 28% (inactive)
13 | Cc1ccc(S(=O)(=O)NCCSCc2ccco2)cc1 | -0.39% (inactive)
14 | COc1ccc(S(=O)(=O)NCCSCc2ccco2)cc1 | 24% (inactive)
15 | O=C1NC[C@@H](Cc2cccc3ccccc23)N(CC2CCCCC2)C1=O | 5.43% (inactive)
16 | COc1ccc(/C=C2\C(=O)NCC(=O)N2Cc2ccccc2)cc1 | -2.05% (inactive)
17 | CC1=CC(=O)C=C(C)C1=NOS(=O)(=O)c1ccccc1 | 9.66% (inactive)
18 | CC1=C/C(=N\OS(=O)(=O)c2ccccc2)C(C)=CC1=O | 19.9% (inactive)
19 | Cc1cccc(NS(=O)(=O)c2nnc(NC(=O)CC(C)C)s2)c1 | -2.78% (inactive)
20 | CCCn1c(C)cc(-c2csc(N)n2)c1C | 11.8% (inactive)
21 | C=CCn1c(C)cc(-c2csc(NCC)n2)c1C | 32.5% (inactive)
22 | COc1ccc(N2C3=C(CC4=C2CC(C)(C)CC4=O)C(=O)CC(C)(C)C3)cc1 | 24.6% (inactive) and 5.22% (inactive)
23 | COc1ccc(-n2ccc(=O)c3c2CCCC3=O)cc1 | 9% (inactive)
24 | Nc1cc(=O)[nH]c(SCc2ccc(Cl)cc2Cl)n1 | -1% (inactive)

Row | SMILES | inhibition
25 | CCN(CC(=O)Nc1ccccc1C(F)(F)F)C(=O)Cn1c(=O)cnc2ccccc21 | -3.46% (inactive)
26 | Cc1nc2sc3c(c2c(=O)o1)CCC3 | 11.5% (inactive)
27 | O=c1[nH]c2sc3c(c2c2nncn12)CCCC3 | 24.3% (inactive)
28 | Cc1cccnc1NC(=O)c1ccc(S(=O)(=O)N2CCCCCC2)cc1 | -2.42% (inactive)
29 | Cc1ccc(CN2CCC[C@]3(N[C@H](c4ccc(C(F)(F)F)cc4)[C@@H]4C(=O)N(Cc5ccccc5)C(=O)[C@@H]43)C2=O)cc1 | 5.48% (inactive)
30 | Nc1nc2cc(S(=O)(=O)N3CCOCC3)ccc2o1 | -2.39% (inactive)
31 | CCn1c2ccccc2c2nc3cc(S(=O)(=O)N4CCOCC4)ccc3nc21 | 2.64% (inactive)
32 | O=C(OCn1nnc2ccccc2c1=O)c1cccnc1Cl | 0.6% (inactive)
33 | COc1nc(NCCC2=CCCCC2)nc(OC)n1 | -1.44% (inactive)
34 | CCOC(=O)N1CCN(C(=O)c2cc(C)no2)CC1 | -3.25% (inactive)
35 | CC(=O)N/C(=C\c1ccccc1)C(=O)OCC(=O)N(CC(C)C)c1c(N)n(Cc2ccccc2)c(=O)[nH]c1=O | 4.02% (inactive)
36 | COc1ccc(C(=O)OCC(=O)Nc2ncc([N+](=O)[O-])s2)cc1OC | 5.33% (inactive)
37 | CC(C)CC(=O)Nc1ncc([N+](=O)[O-])s1 | 8.92% (inactive)
38 | Cc1csc(NC(=O)CSc2nncn2C)n1 | 7.24% (inactive)
39 | O=C(COC(=O)c1cccc([N+](=O)[O-])c1)Nc1ncc(Br)s1 | 1.23% (inactive)
40 | C=CCn1c(SCC(=O)NCc2ccc3c(c2)OCO3)nc2scc(-c3ccccc3)c2c1=O | -40.6% (inactive)
41 | Cc1ccsc1C(=O)Nc1nc2ccccc2[nH]1 | -12.8% (inactive)
42 | COc1ccc(NC(=O)C2(c3ccc(NC(=O)c4ccc(OC)c(OC)c4)cc3)CCCC2)cc1 | 0.05% (inactive)
43 | O=C(Nc1ccc(Br)cn1)C1CCCN1S(=O)(=O)c1ccccc1 (centres undefined) | 4.08% (inactive)
44 | CC1=CCC2C(=O)N(c3nc4ccccc4n3C)C(=O)C2C1 (centres undefined) | 24.7% (inactive)
45 | Cc1cccc(N2C(=O)CC(N(O)c3ccccc3)C2=O)c1 (centres undefined) | 3.45% (inactive)
46 | O=C(/C=C/c1cccs1)N1CCN(c2ccccc2)CC1 | -0.91% (inactive)
47 | O=C(/C=C/c1cccs1)N1CCN(c2ccc(F)cc2)CC1 | 3.81% (inactive)
48 | COC(=O)CC1C(=O)NCCN1C(=S)NC(=O)c1ccccc1[N+](=O)[O-] (centres undefined) | 13.4% (inactive)

Row | SMILES | inhibition
49 | COc1ccc2c(c1)c(=O)oc1cc(OCC(=O)NC3CC3)ccc12 | -2.02% (inactive)
50 | COc1ccc2c(c1)c(=O)oc1cc(OCC(=O)N3CCCC(C)C3)ccc12 (centres undefined) | -1.48% (inactive)
51 | CCCOC(=O)c1ccc(NC(=O)c2ccccc2[N+](=O)[O-])cc1 | -4.31% (inactive)
52 | CCN(CC)S(=O)(=O)c1ccc(C(=O)OC2CCCCC2CN(C)C)cc1 (centres undefined) | -1.05% (inactive)
53 | COc1ccc(CCNS(=O)(=O)CCNC(=O)c2ccccc2)cc1 | -6.03% (inactive)
54 | CC(/C=C/c1ccc(Cl)o1)=C\C(=O)O | 27.4% (inactive)
55 | CC(/C=C/c1ccc(C)o1)=C\C(=O)O | 2.74% (inactive)
56 | O=C1C2C3CCC(C3)C2C(=O)N1CNc1ccccc1 (centres undefined) | -1.35% (inactive)
57 | Cc1ccc2[nH]c(=O)c(CN(C(=O)c3cccc([N+](=O)[O-])c3)C(C)(C)C)cc2c1 | -6% (inactive)
58 | CN(Cc1ccccc1)S(=O)(=O)c1ccc(Cl)c(C(=O)NCCCN2CCOCC2)c1 | -5.26% (inactive)
59 | CC1(OC(=O)C2CCCC2)C(=O)C=C2C=C(c3ccsc3)N(C(CO)CO)C=C2C1=O (centres undefined) | 15.2% (inactive)
60 | CC1(OC(=O)CCc2ccccc2)C(=O)C=C2C=C(c3ccc(C#N)cc3)N(CC3CC3)C=C2C1=O (centres undefined) | -1.42% (inactive)
61 | CC(C)CN1C=C2C(=O)C(C)(OC(=O)C3CCCC3)C(=O)C=C2C=C1c1ccsc1 (centres undefined) | 28.7% (inactive)
62 | CC1(OC(=O)CCc2ccccc2)C(=O)C=C2C=C(c3ccc(C#N)cc3)N(C(CO)CO)C=C2C1=O (centres undefined) | 0.31% (inactive)
63 | COc1ccc(-c2ccc(SCC(=O)N3CCOCC3)nn2)cc1OC | 2.85% (inactive)
64 | COc1ccccc1OCCCC(=O)Nc1nnc(C2CCCO2)s1 (centres undefined) | -0.39% (inactive)
65 | Cc1n[nH]c(=S)n(/N=C/c2cccs2)c1=O | -1.81% (inactive)
66 | Cc1nn2c(=S)[nH]nc2[nH]c1=O | 14.1% (inactive)
67 | COC(=O)[C@H]1C[C@@H]1[C@H](NC(=O)OCc1ccccc1)c1ccccc1 | -8.43% (inactive)
68 | COC(=O)[C@H]1C[C@@H]1[C@H](NC(=O)[C@H]1C[C@@H]1[C@H](NC(=O)OCc1ccccc1)c1ccccc1)c1ccccc1 | 25.9% (inactive)
69 | Cc1ccc2cc3cc(C(=O)NCCCN4CCCC4)oc3nc2c1 | -1.36% (inactive)
70 | CC1=NN(c2cc(Cl)c(S(=O)(=O)O)cc2Cl)C(=O)C1 | 8.79% (inactive)
71 | O=C(O)C1=NN(c2ccccc2)C(=O)C1 | 13.7% (inactive)
72 | COCCCn1c(SCC(N)=O)nnc1-c1ccccc1 | 2.76% (inactive)

Row | SMILES | inhibition
73 | C=CCN1C(=O)/C(=C/c2ccsc2)SC1=S | 21.3% (inactive)
74 | COc1ccc(CN(CC(=O)NC2CCCC2)C(=O)c2onc(C(N)=O)c2N)cc1 | 30.2% (inactive)
75 | COc1cccc(CN2C(=O)CN(C3CCCCC3)C(=O)C2c2ccc(F)cc2)c1 (centres undefined) | 1.82% (inactive)
76 | CC1=CC(C)(C)Nc2ccc(OC(=O)CCN3C(=O)c4ccccc4C3=O)cc21 | 3.55% (inactive)
77 | Cc1ccc(OC(=O)c2cccnc2)cc1 | -1.57% (inactive)
78 | CC1=CC(C)(C)Nc2ccc(OC(=O)c3ccco3)cc21 | 16.4% (inactive)
79 | CC1=CC(C)(C)Nc2ccc(OC(=O)CN3C(=O)c4ccccc4C3=O)cc21 | 19.2% (inactive)
80 | CC(Oc1ccccc1F)C(=O)/C=C/N(C)C (centres undefined) | 5.44% (inactive)
81 | O=C(Nc1ccc(Oc2ccccc2)nc1)C1CCCCN1Cc1ccco1 (centres undefined) | 9.99% (inactive)
82 | O=C(Nc1cccnc1)c1ccc(S(=O)(=O)c2ccccc2)cc1 | -0.77% (inactive)
83 | O=C(NCc1ccccc1)C(=O)NCC1OCCCN1S(=O)(=O)c1cccs1 (centres undefined) | -3.27% (inactive)
84 | NC(=O)Nn1c(CCC(=O)O)ccc1-c1ccc(Cl)cc1 | 3.68% (inactive)
85 | NC(=O)Nn1c(CCC(=O)O)ccc1-c1ccc(F)cc1 | 4.46% (inactive)
86 | Cc1nc(-c2cc(C#N)c(Sc3cccc(C(F)(F)F)c3)nc2C)cs1 | -11.1% (inactive)
87 | COCCN(C(=O)COC(=O)c1cc2ccccc2cc1O)c1c(N)n(Cc2ccccc2)c(=O)[nH]c1=O | 0.53% (inactive)
88 | CCOc1ccc(C(=O)Nc2ccc(N3CCCC3)cc2)cc1 | -1.32% (inactive)
89 | CCOc1c(Cl)cc(CNc2ccc(N3CCCC3)cc2)cc1OC | -0.34% (inactive)
90 | Cc1ccc2cc(CN(CCN(C)C)C(=S)Nc3ccccc3)c(=O)[nH]c2c1C | 17% (inactive)
91 | CCOc1ccc(C2CC(=O)NC(SC)=C2C#N)cc1 (centres undefined) | -1.81% (inactive)
92 | CS/C(=N\S(=O)(=O)c1cccs1)Nc1ccc(Cl)cc1 | 3.6% (inactive)
93 | COc1ccc(OC)c(C2C(C(=O)Nc3ccccc3OC)=C(C)Nc3nc(CCCO)nn32)c1 (centres undefined) | 18.4% (inactive)
94 | COc1ccc(C2C(C(=O)Nc3ccc(F)cc3)=C(C)Nc3nc(CCCO)nn32)cc1 (centres undefined) | -0.37% (inactive)
